From PubChem BioAssay
Marburg entry inh = Marburg virus entry inhibition. Potency, µM (doses to about 37.8 µM), without a hit: at the highest dose activity change, negative = inhibition, usual class: inhibitors. actives 1.8% (n = 300,000). Marburg virus pseudotyped entry inhibition, cell reporter. AID 540276; calls by dose curve; tested in HEK293 cells; further: potency means the concentration at half of the fitted maximal effect
VACV mCherry inh = inhibitors of vaccinia virus infection (mCherry reporter signal). AID 720579. actives 0.63% (n = 310,000). Potency, µM (doses to about 36.5 µM), for the others: at the top dose activity change, negative = inhibition, hits mostly inhibitors. Vaccinia virus mCherry reporter infection, fluorescence; calls by dose curve; tested in A549 cells; further: potency means the concentration at half of the fitted maximal effect; nearly all actives have a fitted effect of over 35% in size
LASV entry inh = blocks Lassa virus binding to or entry into cells; Lassa virus pseudotype entry inhibition, cell reporter; Potency, µM (highest dose often 37.9 µM), without a hit: top-dose activity change, negative = inhibition, hits mostly inhibitors; actives 1.2% (n = 300,000); AID 540256; calls by dose curve; tested in HEK293 cells; further: potency means the concentration at half of the fitted maximal effect; nearly all actives have a fitted effect of over 50% in size
FMDV antiviral = blocks foot and mouth disease virus; FMDV antiviral cell-based qHTS; Potency, µM (highest dose often 57.9 µM), for inactives: at the top dose activity change, negative = inhibition, usual class: inhibitors; AID 1159524; actives 1.2% (n = 410,000); calls by dose curve; tested in HEK293T cells; further: read-out not given here; potency means the concentration at half of the fitted maximal effect; nearly all actives have a fitted effect of over 45% in size
Vaccinia Venus = vaccinia inhibition (Venus reporter) | Vaccinia virus Venus reporter expression, fluorescence | Potency, µM (doses to about 36.5 µM), for the others: at the highest dose activity change, negative = inhibition, most hits filed as inhibitors | actives 0.46% (n = 330,000) | AID 720580; calls by dose curve; tested in A549 cells; further: potency means the concentration at half of the fitted maximal effect; nearly all actives have a fitted effect of over 30% in size
HCMV inh = blocks human cytomegalovirus replication; activity change, negative = inhibition, % at 57.5 µM; actives 4.5% (n = 410,000); HFF cells, HCMV-luciferase reporter, 72 h; stronger effect = lower value; in the data active means activity change below about -60%; inconclusive means no clear call, values can overlap the other calls; inactive means above about -39%
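Human foreskin fibroblasts infected with luciferase-reporter HCMV at MOI 1 PFU/cell, compounds at two doses. Luciferase measured 72 h post infection; normalized to buffer-only basal and Salinomycin (10uM) controls.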
Active calls of the source: *; i = inactive; ? = inconclusive; · = not tested or not shown; + = active, no number; ! = not confirmed by another sample; [ ] = another dose, or the depositor's remark. Only some compounds are listed: those with a hit (about 6.5% of all), similar ones and a draw of the others. On the % scale 0 is the no-effect control and ±100 the full control effect.

SMILES	Marburg entry inh	VACV mCherry inh	LASV entry inh	FMDV antiviral	Vaccinia Venus	HCMV inh
CN(C)NC(=S)Nc1cccc(C(F)(F)F)c1	18.6%[46.1 µM]	-3.5%	2.7%	-19.4%	-11.3%	8.8
Cc1ccc2c(c1)c1c(n2CC(O)CNC2CCCCC2)CCCC1 (configuration not stated)	·	?	·	-26.5%	?	-104.5*
O=C(CSc1nc2c([nH]c3ccccc32)c(=O)n1-c1cccc(Cl)c1)N1CCOCC1	·	30.6%	-21.3%[46.1 µM]	-33.9%	8.2%	-92.9*!
COc1ccc(-n2c(SCC(=O)Nc3cccc(C)c3C)nc3c([nH]c4ccccc43)c2=O)cc1	·	?	11.1%[46.1 µM]	-15.3%	-27.4%	101.6
CNc1nc2cnc(Nc3cccc(OC)c3)cc2n1Cc1ccc(OC)c(OC)c1	·	·	·	·	·	24.3
CCCN(c1ccc(OCC)cc1)c1ncnc2nc[nH]c12	·	-5.9%	·	5.2%	-23.0%	?
COc1ccc(C(=O)/C=C/Sc2nc3ccccc3o2)cc1	?	i	-1.7%[46.1 µM]	?	-11.7%	-105.1*
O=S(=O)(c1ccc(F)cc1)N1CCCC(c2nc(-c3ccc(F)cc3)no2)C1 (configuration not stated)	·	-7.9%	·	-28.7%	-16.2%	-6.5
COc1ccc(Cl)cc1NC(=O)N1CCC(CN2CCc3ccccc3C2)CC1	·	-4.3%	15.4%[46.1 µM]	4.7%	-5.5%	29.6
COc1ccc(-c2csc(NC(=S)NC(=O)/C=C/c3ccco3)n2)cc1Br	-14.0%[46.1 µM]	-2.8%	?	-8.6%	?	-73.2*
O=C1c2ccccc2C(=O)N1c1ccc2ncccc2c1	·	-10.2%	·	·	-20.9%	·
C=Cc1ncc(OC)c2c1[nH]c1ccccc12	·	?	·	15.8µM*	?	·
CCOc1ccccc1CNC(=O)c1ccc(NC(=O)N2CCSc3ncccc32)cc1	·	-14.2%	-24.3%[46.1 µM]	?	-16.0%	+
Cc1ccc(C(=O)c2sc(Nc3ccccc3)c(S(=O)(=O)c3ccccc3)c2N)c(C)c1	·	?	?	-11.4%	-19.8%	9.3
COc1ccc(C(=O)N/N=C(/C)c2cccc(NC(=O)c3ccccc3F)c2)cc1	17.9%	-19.0%	-2.7%	3.6%	-4.4%	14.9
c1ccc(C2=Nn3c(nnc3-c3ccncc3)SC2)cc1	?	i	4.1%	-24.0%	-4.8%	-73.2*
Cc1ccc(C2c3[nH]c4ccccc4c3CCN2C(=O)CCc2ccccc2)cc1 (configuration not stated)	·	-24.3%	3.16µM*	-5.0%	-3.2%	-86.0*
C[C@]12CC[C@@H](O)C[C@@H]1CC[C@@H]1[C@@H]2CC[C@]2(C)C(=O)[C@H](O)C[C@@H]12	·	-9.1%	·	-21.0%	-9.2%	·
Oc1cccc(/C=N/N=C/c2cccc(O)c2O)c1O	?	i	11.2µM*	-87.0%	-14.7%	-11.0
CCN1CCN(c2cc(N3CCc4ccccc4C3)c(F)cc2[N+](=O)[O-])CC1	14.1µM*	-15.3%	?	-26.5%	?	-25.4
CCOC(=O)c1sc(NC(=O)c2ccc(S(=O)(=O)N(C)C)cc2)cc1C	-35.9%	·	-19.9%	?	·	-87.0*
COC(=O)c1c(-c2ccc(Cl)cc2)noc1N1CCN(c2cccc(C)c2C)CC1	·	-10.9%	14.0%[46.1 µM]	?	-9.2%	11.1
CCOC(=O)C(c1ccccc1)C(Nc1ccc(F)cc1)c1ccccn1 (configuration not stated)	·	·	·	-21.0%	·	-11.6
Cc1cc(S(=O)(=O)c2ccc(Cl)cc2)nc(S(=O)(=O)c2ccc(Cl)cc2)c1C#N	·	11.2µM*	·	28.2µM*	11.2µM*	-97.5*
CC(OC(=O)c1ccc(S(C)(=O)=O)c([N+](=O)[O-])c1)C(=O)NC1C2CC3CC(C2)CC1C3 (configuration not stated)	·	·	·	31.6µM*	·	-97.1*
SMILES	Marburg entry inh	VACV mCherry inh	LASV entry inh	FMDV antiviral	Vaccinia Venus	HCMV inh
N#Cc1ccc(C(=O)Nc2ccccc2-c2nc3ccccc3s2)c(F)c1	-6.8%[46.1 µM]	7.1%	-8.4%[46.1 µM]	6.0%	-0.4%	-15.4
CCOc1ccccc1NS(=O)(=O)c1c(C)nc2sccn2c1=O	·	-22.0%	-2.8%[46.1 µM]	5.1%	-15.3%	23.8
COc1ccc([C@H]2/C(=C(\O)c3cnn(-c4ccccc4)c3C)C(=O)C(=O)N2CCN(C)C)cc1OC	2.9%[46.1 µM]	·	·	·	·	·
CCc1nc(Nc2ccc(N3CCN(C(C)=O)CC3)cc2)c2oc3ccccc3c2n1	?	-29.4%	?	?	-24.0%	-5.2
Cc1cc(C)cc(N/C(N)=N/c2nc(C)cc(C)n2)c1	?	-24.7%	20.6µM*	-28.0%	?	38.3
Cc1ccc(C)c(C(=O)CN2C(=O)c3ccccc3S2(=O)=O)c1	?	-4.9%	?	35.6%	-1.6%	3.6
CCOc1ccccc1NC(=O)N1CC(C)Oc2ccc(Cl)cc21 (configuration not stated)	·	-6.8%	2.8%[46.1 µM]	-22.6%	-7.5%	23.6
CCCCC(=O)/C=C/n1c2c(oc1=S)CCCC2	17.8µM*	·	·	·	·	·
Cc1ccc(Cl)cc1N1CCN(Cc2nc3c(c(=O)[nH]c(=O)n3C)n2Cc2ccccc2F)CC1	·	?	·	?	?	-77.1*
N#CC(=C1C=CC(=NO)C(Cl)=C1)c1ccc(Cl)cc1	-21.4%	-7.3%	?	-14.5%	-8.8%	-74.0*
CC(C)c1ccccc1NC(=S)NC(C)c1ccccc1 (configuration not stated)	?	?	-29.4%	-5.9%	-14.9%	-87.1*
CCCCCCN1C[C@H](O)[C@@H](n2cc(C3CC3)nn2)C[C@H]1c1ccccc1	·	·	-1.7%[46.1 µM]	·	·	·
COc1ccccc1/C=N/NC(=O)CNC(=O)c1ccc(S(=O)(=O)N2CCCC2)cc1	13.9%[46.1 µM]	-3.0%	-0.5%[46.1 µM]	-3.7%	-11.7%	-19.6
CCCCC(=O)N1C(C)CCC1C (configuration not stated)	·	?	·	-6.3%	-12.5%	-23.9
Cc1ccccc1CCNC(=O)c1ccc2c(c1)nc1n2CCCCC1	·	-18.1%	?	?	-14.3%	-78.2*
COc1cccc(CNC(=O)c2cc(-c3cccc(OC)c3)n[nH]2)c1	·	-7.9%	-1.3%[46.1 µM]	40.6%	-3.1%	29.4
C[C@@H](CSc1ccccc1)CN1CC[C@H](NC(=O)OCc2ccccc2)CCC1=O	·	-0.4%	·	-26.3%	?	-78.1*
COCCCNC(=S)N1CCN(c2nc(-c3ccccc3)cs2)CC1	·	·	·	?	·	-67.4*
Cc1cc(C)cc(NC(=O)C2CCN(S(=O)(=O)c3cccc(-c4noc(C)n4)c3)CC2)c1	·	-19.8%	?	-57.7%	-19.0%	?
COc1ccc(NC(=O)c2oc3ccc(S(=O)(=O)N4CCC5(CC4)OCCO5)cc3c2C)cc1	20.6µM*!	·	?	12.6µM*	·	-17.4
CN1CCc2c1nc1ccccc1c2N=C1CCCN1Cc1ccccc1	?	·	?	-27.7%	·	-61.3*
O=C(CN1CCN(c2ccc(O)cc2)CC1)Nc1ccccc1C(=O)NCCc1ccccc1	·	·	·	-19.7%	·	-60.5*
Cc1ccc(NC(=O)Cn2c(=O)n(CCCCC(=O)NCc3ccccc3Cl)c(=O)c3ccccc32)cc1	?	-19.5%	8.0%[46.1 µM]	-22.6%	-9.0%	-0.2
CC(=O)c1cn(CC(=O)Nc2cccc(C)c2C)c2ccccc12	?	-18.7%	-25.6%	?	-25.9%	-69.5*
CNc1snc(C)c1C(=O)OCC(=O)c1ccc(OC)c(F)c1	·	·	·	?	·	-73.6*
COc1cccc(NC(=O)COc2ccccc2C(=O)Nc2ccccc2)c1	·	-1.9%	·	·	-18.7%	·
